Assay outcomes as filed in PubChem.
This is a sample that favours compounds with a hit; in the whole collection about 9.3% have one here.
Sm TGR block – blocks Schistosoma mansoni thioredoxin glutathione reductase; 360,000 tested, 3% active; Potency, µM (top dose mostly 114 µM), without a hit: at the highest dose activity change, negative = inhibition, most hits filed as inhibitors; purified TGR, DTNB reduction, TNB absorbance 405 nm; also: potency is read from the fitted curve at half-maximal effect; nearly all actives have a fitted effect of over 60% in size
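TGR 20 nM + NADPH 100 uM (dispensed conc.), cpd preinc 15 min RT; start with NADPH (500 uM addition) then DTNB (15 mM addition). Kinetic TNB absorbance, 405 nm filter. Four-parameter Hill fit across titration.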
Vaccinia mCherry – inhibitors of vaccinia virus infection (mCherry reporter signal); Vaccinia virus mCherry reporter infection, fluorescence; Potency, µM (highest dose often 36.5 µM), for the others: at the top dose activity change, negative = inhibition, most hits filed as inhibitors; 310,000 tested, 0.63% active; AID 720579; calls by dose curve; tested in A549 cells; also: potency is read from the fitted curve at half-maximal effect; nearly all actives have a fitted effect of over 35% in size
Vaccinia Venus – inhibitors of vaccinia virus (Venus reporter); 330,000 tested, 0.46% active; Vaccinia virus Venus reporter expression, fluorescence; AID 720580; Potency, µM (doses to about 36.5 µM), for the others: at the highest dose activity change, negative = inhibition, usual class: inhibitors; calls by dose curve; tested in A549 cells; also: potency is read from the fitted curve at half-maximal effect; nearly all actives have a fitted effect of over 30% in size
FMDV antiviral – blocks foot and mouth disease virus; FMDV antiviral cell-based qHTS; Potency, µM (doses to about 57.9 µM), without a hit: at the top dose activity change, negative = inhibition, usual class: inhibitors; 410,000 tested, 1.2% active; AID 1159524; calls by dose curve; tested in HEK293T cells; also: read-out not given here; potency is read from the fitted curve at half-maximal effect; nearly all actives have a fitted effect of over 45% in size
HCV inh – blocks hepatitis C virus; Huh7.5.1 HCVcc-Cre infection, luciferase reporter, 44 h; Potency, µM (top dose mostly 41.8 µM), for inactives: at the top dose activity change, negative = inhibition, most hits filed as inhibitors; 340,000 tested, 3.4% active; also: potency is read from the fitted curve at half-maximal effect
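Reporter virus HCVcc-Cre (~0.5 moi) infects cells exposed to compound; seeding density 1,000 cells/well with 4 h settling beforehand. Luminescence, 15 sec read, taken 44 h post-infection following a 15 min RT substrate incubation.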
HCMV inh – inhibitors of human cytomegalovirus; HFF cells, HCMV-luciferase reporter, 72 h; stronger effect = lower value; activity change, negative = inhibition, % at 57.5 µM; 410,000 tested, 4.5% active; AID 1259415; in the data active = activity change below about -60%; inconclusive = no clear call, values can overlap the other calls; inactive = above about -39%
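Human foreskin fibroblasts infected with luciferase-reporter HCMV at MOI 1 PFU/cell, compounds at two doses. Luciferase measured 72 h post infection; normalized to buffer-only basal and Salinomycin (10uM) controls.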
* hit, by the source's call. Unless noted, calls follow the shape of the dose curve; as a rule, active = well fitted curve in the direction sought with a large enough effect; inconclusive = small, poorly fitted or top-dose-only effect, or another doubt; inactive = no such curve, though single readings can be large; an effect the other way counts as inactive or inconclusive. % is scaled to controls: 0 for no effect and ±100 for the full control effect.

For Cc1cc2c(C)nc3ccccc3c2o1 the results were Sm TGR block 0%, Vaccinia Venus -35%, FMDV antiviral -28%, HCV inh 11µM* and HCMV inh -22.
Cc1cc(Cl)c(S(=O)(=O)N2CCCC2)cc1OCC(=O)NC1CCCCC1 was read as Sm TGR block 17%, FMDV antiviral inconclusive, HCV inh inconclusive and HCMV inh -96*.
Screening O=C(C1CCN(c2nc(-c3ccccc3)nc3c2CCC3)CC1)N1CCC(O)CC1 returned Sm TGR block -15%, Vaccinia mCherry inconclusive, Vaccinia Venus inconclusive, FMDV antiviral -12%, HCV inh -14% and HCMV inh -12.
For COc1ccc(OC)c(C(=O)/C=C/c2ccccc2C(F)(F)F)c1 the results were Sm TGR block 19%, FMDV antiviral 20µM*, HCV inh 10µM* and HCMV inh -104*.
For COc1ccccc1NC(=O)COc1ccccc1C(=O)Nc1ccccc1 the results were Sm TGR block 15%, Vaccinia mCherry -12%, Vaccinia Venus 2%, FMDV antiviral -22%, HCV inh inconclusive and HCMV inh -93*.
Screening COc1ccccc1-c1cc(C(=O)N2CCCCC2C)no1 (stereo not given) returned Sm TGR block 9%, Vaccinia mCherry -7%, Vaccinia Venus -5%, FMDV antiviral 12% and HCMV inh -34.
`CC(NC(=O)c1ccc(Cn2c(=O)c3cccn3c3cccnc32)cc1)c1ccccc1` (stereo not given) gave Sm TGR block -5%, Vaccinia mCherry -24%, Vaccinia Venus -23%, FMDV antiviral -9% and HCMV inh -16.
`Cc1ccccc1OCC(=O)N/N=C/c1ccc([N+](=O)[O-])o1` gave Sm TGR block inconclusive, FMDV antiviral inconclusive, HCV inh inconclusive and HCMV inh -86*.
CN(C(=O)c1cccc(NC(=O)Cc2ccc(NC(=O)C3CCCN(C(=O)CCc4ccccc4)C3)cc2)c1)C1CCCC1 (stereo not given) was read as Vaccinia mCherry 16µM*, Vaccinia Venus inconclusive, FMDV antiviral inconclusive, HCV inh inconclusive and HCMV inh -72*.
Screening CN1C(=O)CCC1c1cccnc1 (stereo not given) returned Vaccinia mCherry -16%, Vaccinia Venus -12% and FMDV antiviral -2%.
CCC(=NOCc1ccccc1)C(=O)NNS(=O)(=O)c1ccc(C)cc1 was read as Vaccinia mCherry -18%, Vaccinia Venus -5%, FMDV antiviral 62%, HCV inh 15% and HCMV inh 14.
`CCOCCCNC(=O)C(c1ccc(OC)cc1)N(Cc1ccc2c(c1)OCO2)C(=O)c1ccc(NC(C)=O)cc1` (stereo not given) gave Sm TGR block 2%, Vaccinia mCherry -9%, Vaccinia Venus -12%, FMDV antiviral -13% and HCMV inh -1.
O=[N+]([O-])c1ccc(NN=Cc2ccccc2)nc1 was read as Vaccinia mCherry inactive, Vaccinia Venus -15%, FMDV antiviral 17%, HCV inh 9% and HCMV inh 52.
`Cc1ccc(C)c(-c2ccc(=O)n(C(C)C(=O)Nc3ccccc3C(F)(F)F)n2)c1` (stereo not given) gave Sm TGR block -1%, Vaccinia mCherry -10%, Vaccinia Venus -4%, FMDV antiviral -26% and HCMV inh 25.
O=C(NC(=O)c1cc([N+](=O)[O-])ccc1Cl)C1=C(N2CCCC2)COC1=O was read as Vaccinia mCherry inconclusive, Vaccinia Venus -23%, FMDV antiviral 20µM*, HCV inh inconclusive and HCMV inh -25.
For O=C(CNc1cc(S(=O)(=O)N2CCCC2)ccc1OCC(F)(F)F)Nc1cc(Cl)cc(Cl)c1 the results were Sm TGR block 2%.
`CC(C)(C)NC(=O)C(c1c[nH]c2ccccc12)N(C(=O)Cn1nnc(-c2ccc(Cl)cc2)n1)c1ccccc1F` (stereo not given) gave Sm TGR block -10%, Vaccinia mCherry -15%, Vaccinia Venus inconclusive, FMDV antiviral -12%, HCV inh 10µM* and HCMV inh inconclusive.
COc1ccc(N2CCN(C(=O)c3ccc(COc4ccc([N+](=O)[O-])cc4)o3)CC2)cc1 was read as Sm TGR block -12%, Vaccinia mCherry -4%, Vaccinia Venus -15%, FMDV antiviral 28µM*, HCV inh inconclusive and HCMV inh inconclusive.
`CCCCCc1cc(=O)oc2c(C(CCN3CCCCC3)c3cc(OC)c(OC)c(OC)c3)c(OC)cc(OC)c12` (stereo not given) gave Sm TGR block -8%, Vaccinia mCherry inconclusive, Vaccinia Venus 16µM*, FMDV antiviral inconclusive, HCV inh inconclusive and HCMV inh -11.
`O=C(O)/C=C/C(=O)NCc1cn(-c2ccccc2)nc1-c1cccc(Br)c1` gave Sm TGR block -15%, Vaccinia mCherry inactive, Vaccinia Venus -11%, FMDV antiviral 10%, HCV inh 17% and HCMV inh 33.
`C=CCn1c(N)c(C(=O)NCCC2=CCCCC2)sc1=S` gave Sm TGR block -3%, Vaccinia mCherry -16%, Vaccinia Venus -11%, FMDV antiviral 53%, HCV inh 19% and HCMV inh 51.
O=C(NCc1cccnc1)C1c2ccccc2C(=O)N1Cc1ccco1 (stereo not given) was read as Sm TGR block 35µM*, FMDV antiviral 32%, HCV inh -8% and HCMV inh 11.
Screening Cc1ccc(N2C(=O)CC(Sc3cccs3)C2=O)cc1 (stereo not given) returned Sm TGR block 7.1µM*, FMDV antiviral -6%, HCV inh 11% and HCMV inh -12.
C=CCOc1cccc(C(=O)/C=C2/C(=O)Nc3ccccc32)c1 was read as Sm TGR block -25%, FMDV antiviral 28µM*, HCV inh inconclusive and HCMV inh -6.
`CN(CCCS(=O)(=O)[O-])c1ccc(/C=C/c2ccc3ccccc3[n+]2C)cc1` gave Sm TGR block 0%, FMDV antiviral -13%, HCV inh 19% and HCMV inh 94.
For Cc1cccc(N2CCN(C(=O)CN3C(=O)NC4(CCCCCC4)C3=O)CC2)c1C the results were Sm TGR block -17%, Vaccinia mCherry -28%, Vaccinia Venus -11%, FMDV antiviral -19%, HCV inh inconclusive and HCMV inh -8.
`O=C(Nc1cc(C(=O)N2CCOCC2)ccc1N1CCCC1)c1cccs1` gave Sm TGR block -9%, Vaccinia mCherry -1%, Vaccinia Venus -11%, HCV inh -2% and HCMV inh 58.
Cc1ccccc1OCc1nc2ccccc2c(=O)n1/N=C/c1c[nH]c2ccccc12 was read as Sm TGR block 6%, Vaccinia mCherry inactive, Vaccinia Venus -14%, FMDV antiviral -30%, HCV inh inconclusive and HCMV inh 17.
For CCN1CCN(S(=O)(=O)c2ccc(Cl)c(C(=O)N(C)C(c3ccccc3)c3ccccc3)c2)CC1 the results were Sm TGR block 31%, Vaccinia mCherry -22%, Vaccinia Venus -11%, FMDV antiviral -17%, HCV inh inconclusive and HCMV inh inconclusive.
`FC(F)(F)c1cc(-c2cccs2)nc(-n2cc(Cl)cn2)n1` gave Sm TGR block -14%, FMDV antiviral inconclusive, HCV inh 10µM* and HCMV inh -3.
